This note sets out measurements from PubChem BioAssay (Tox21).

Experiment [1] can be described thus: qHTS assay for small molecule agonists of the p53 signaling pathway (AID 651631; calls by dose curve; also: nearly all actives have a fitted effect of over 15% in size; also: potency is read from the fitted curve at half-maximal effect). A digest of the protocol: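 Stably transfected HCT-116 cells (beta-lactamase behind p53 response elements) get compounds after a 5 h settling period; 16 h later at 37 °C, FRET substrate is loaded and fluorescence read after 2 h.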
(Quantitative high-throughput screening tests each substance at several concentrations.)

The nature of experiment [2]: qHTS assay for small molecules that induce genotoxicity in human embryonic kidney cells expressing luciferase-tagged ATAD5 (AID 651632). Also: nearly all actives have a fitted effect of over 15% in size. A digest of the protocol: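 ATAD5-luc HEK293T, 2,000 cells/well; cpd or DMSO pin-transferred; 16 hr, 37C/5% CO2; Amplite 30 min RT; luminescence.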
A short description of experiment [3]: qHTS assay for small molecule agonists of the p53 signaling pathway - cell viability (AID 651633; calls by dose curve;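 also: p53RE-bla HCT reporter cells with a stable beta-lactamase p53 reporter; series mostly up to about 83 µM; nearly all actives have a fitted effect of over 30% in size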). A digest of the protocol:
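Viability counter-read: CellTiter-Glo luminescence (30 min, room temperature) in the same p53RE-bla plates. These plates had been exposed to compounds for 16 h at 37 C.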

Experiment [4] is described as follows: qHTS assay for small molecules that induce genotoxicity in human embryonic kidney cells expressing luciferase-tagged ATAD5 - cell viability (AID 651634; calls by dose curve; also: nearly all actives have a fitted effect of over 25% in size). A digest of the protocol:
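Fluorescence from CellTiter-Fluor, reporting protease activity within live cells, served as the viability read-out. HEK293T cells carrying luciferase-tagged ATAD5 had been treated with compound for 15.5 hr at 37C.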

A short description of experiment [5]: qHTS assay for small molecule disruptors of the mitochondrial membrane potential - cell viability (AID 720634; calls by dose curve;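 also: human HepG2 liver cancer cells; series mostly up to about 83 µM; nearly all actives have a fitted effect of over 20% in size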). A digest of the protocol: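 Cells: HepG2, 2,000/well, attached overnight. Compound 1 hr, 37 C/5% CO2. +m-MPI dye, +CellTiter-Glo 30 min RT. Readout: luminescence (ATP).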
Experiment [6] can be described thus: qHTS assay to test for compound auto fluorescence at 590 nm (red) in HepG2 cells (AID 720674). A digest of the protocol: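 We screened compounds on adherent HepG2 cells, incubating them for an hour at 37 C in 5% CO2 before reading emission at 590 nm under 540 nm excitation; values reflect equivalence to Rose Bengal sodium fluorescence.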
A short description of experiment [7]: qHTS assay to test for compound auto fluorescence at 460 nm (blue) in HEK293 cells (AID 720678). A digest of the protocol: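 Intrinsic compound fluorescence is recorded in live HEK293 cultures after overnight incubation at 37C, 5% CO2, using excitation 405 nm and emission 460 nm. Values are referenced to triamterene.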
The nature of experiment [8]: qHTS assay to test for compound auto fluorescence at 590 nm (red) in HEK293 cells (AID 720679). A digest of the protocol: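 Red autofluorescence, HEK293 cells: 2,000 cells/well; attach 4-5 hr 37C; add 23 nL cpd or DMSO; incubate o/n 37C 5% CO2; read Ex540/Em590; Rose Bengal sodium reference.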
Experiment [9] can be described thus: qHTS assay for small molecule disruptors of the mitochondrial membrane potential (AID 720635). Also: potency is read from the fitted curve at half-maximal effect. A digest of the protocol: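 Mitochondrial membrane potential tracked with Mito-MPS dye, red aggregates (ex 540/em 590 nm) against green monomers (ex 490/em 535 nm). Compound treatment 1 hr at 37C, dye 30 min in HepG2.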
The nature of experiment [10]: qHTS assay to test for compound auto fluorescence at 535 nm (green) in HepG2 cells (AID 720675).

Results filed as inconclusive are left out. Active and inactive are the calls of the source. Unless noted, calls follow the shape of the dose curve; as a rule, active = well fitted curve in the direction sought with a large enough effect in the repeat runs; inconclusive = weak or mixed curves; inactive = no such curve, though single readings can be large; an effect the other way counts as inactive or inconclusive.

For `CC[C@H](C)[C@@H](C(=O)O)n1sc2ccccc2c1=O`, the Potency entry in experiment [1], in [2], in [3], in experiment [4], in experiment [5] and in experiment [7] was “inactive” in each case. Also, the call in experiment [6] and in experiment [8] was inactive.
As to `CCCC[C@H]1CN(CC2CCOCC2)C(=O)OC12CCN(C1(C)CCN(C(=O)c3c(C)ncnc3C)CC1)CC2`, the Potency result in experiment [1], in experiment [3], in [4], in [5], in experiment [9] and in experiment [7] was “inactive” throughout. Moreover, the outcome in experiment [6] and in experiment [10] was inactive.
As for `O=C(O)C1CCC(C(=O)O)CC1` (centres undefined), the Potency result in [1], in experiment [2], in [3], in experiment [4], in experiment [5] and in [7] was “inactive” throughout. Moreover, the call in [6], in experiment [10] and in [8] was inactive.
With `CC1CCc2cc(F)cc3c(=O)c(C(=O)O)cn1c23` (centres undefined), the Potency entry in [1], in experiment [2], in experiment [3], in [4], in experiment [5] and in [7] was “inactive” throughout. Further, the result in experiment [6], in experiment [10] and in experiment [8] was inactive.
In the case of `CN(C)C/C=C(/c1ccc(Br)cc1)c1cccnc1`, the Potency entry in experiment [1], in experiment [2], in experiment [3], in [4] and in experiment [5] was “inactive” each time. Also, the compound was called inactive in experiment [6] and in [8].
Take `CCCCOC(=O)c1ccccc1C(=O)OCC(CC)CCCC` (centres undefined): in [1], the Potency was 54.5 µM (active). Further, the Potency result in [2], in experiment [3], in [4] and in experiment [7] was “inactive” in each case. Moreover, the compound was called inactive in [6], in experiment [10] and in experiment [8].
Regarding `O=C(O)c1cccc(N(Cc2cccnc2)c2ccc(OC(F)F)c(OC(F)F)c2)c1`, the Potency entry in experiment [1], in experiment [2], in experiment [3], in experiment [4] and in [5] was “inactive” throughout. The compound was classed as inactive in experiment [6], in experiment [10] and in [8].
On to `Oc1ccc(O)c2c(O)cccc12`, for which the Potency result in [1], in experiment [2], in [3], in experiment [4], in experiment [5] and in [7] was “inactive” throughout. Also, the compound was classed as inactive in experiment [6] and in experiment [8].
For `C#CCOC(=O)[C@@H](C)Oc1ccc(Oc2ncc(Cl)cc2F)cc1`, the Potency entry in [1], in experiment [2], in experiment [3], in experiment [4] and in experiment [7] was “inactive” throughout. The compound was called inactive in experiment [6], in [10] and in [8].
As to `CCCC(=O)OCC`, the Potency result in experiment [1], in experiment [2], in experiment [3], in experiment [4], in experiment [5] and in experiment [7] was “inactive” each time. The call in experiment [6], in experiment [10] and in experiment [8] was inactive.
As for `CCN(CC)CCOC(=O)C1(c2ccccc2)CCCC1`, the Potency entry in [1], in experiment [2], in [3], in experiment [4], in experiment [5] and in [7] was “inactive” each time. Also, the result in experiment [6], in [10] and in experiment [8] was inactive.
As to `CC(=O)Nc1ccc(/C=N/NC(N)=S)cc1`, the Potency result in experiment [1], in [2], in experiment [3], in [4], in experiment [5] and in experiment [7] was “inactive” in each case. Also, the compound was called inactive in [6], in experiment [10] and in experiment [8].
Turning to `COc1ccc(C(C)=O)cc1`, the Potency entry in experiment [1], in experiment [3], in experiment [4], in [5] and in [7] was “inactive” throughout. Also, the result in [6], in experiment [10] and in experiment [8] was inactive.
For `O=S(=O)(O)c1ccc(O)c2ncccc12`, the Potency entry in experiment [2], in experiment [3], in experiment [4], in experiment [5] and in experiment [9] was “inactive” in each case. Further, the compound was classed as inactive in [6] and in experiment [10].
Turning to `C1=Cc2ccccc2C1`, the Potency result in experiment [1], in experiment [3], in [4], in [5] and in [7] was “inactive” each time. Further, the call in experiment [6], in [10] and in experiment [8] was inactive.
Take `CC(C)CCCCCCOC(=O)c1ccc(C(=O)OCCCCCCC(C)C)c(C(=O)OCCCCCCC(C)C)c1`: the Potency entry in [2], in [3], in experiment [4], in [5], in experiment [9] and in experiment [7] was “inactive” in each case. Besides, the compound was classed as inactive in [6], in experiment [10] and in experiment [8].
For `C=CC(C)(CCC=C(C)C)OC(=O)c1ccccc1` (centres undefined), the Potency result in [1], in experiment [3], in experiment [4], in experiment [5] and in experiment [7] was “inactive” each time. Also, the compound was called inactive in experiment [6], in [10] and in experiment [8].
For `O=C(c1ccccc1)c1ccc2n1CCC2C(=O)O` (centres undefined), the Potency result in experiment [1], in experiment [3], in experiment [4], in experiment [5], in [9] and in experiment [7] was “inactive” in each case. Besides, the outcome in [6] and in experiment [8] was inactive.
With `CC[C@@H]1C[C@H](N(Cc2cc(C(F)(F)F)cc(C(F)(F)F)c2)C(C)=O)c2cc(C(F)(F)F)ccc2N1C(=O)OC(C)C`, the Potency result in [2], in [3], in experiment [4], in experiment [5] and in experiment [7] was “inactive” throughout. In addition, the Potency in experiment [9] is 4.33 µM (active). The compound was classed as inactive in experiment [6], in experiment [10] and in [8].
In the case of `O=C1[C@H](CC[C@H](O)c2ccc(F)cc2)[C@@H](c2ccc(O)cc2)N1c1ccc(F)cc1`, the Potency result in experiment [2], in experiment [3], in experiment [4], in experiment [5] and in [7] was “inactive” in each case. In addition, the Potency in experiment [9] was 23.7 µM (active). The compound was classed as inactive in experiment [6] and in experiment [10].
For the compound `SC1CCCC1`, the Potency result in [2], in experiment [3], in experiment [4], in experiment [5], in experiment [9] and in [7] was “inactive” throughout. In addition, the compound was classed as inactive in [6], in experiment [10] and in [8].
`CN(C)CCCNCCCN`: the Potency result in experiment [2], in [3], in experiment [4], in [5], in experiment [9] and in experiment [7] was “inactive” in each case. In addition, the result in [6] and in [10] was inactive.
For `CCCC(C)C`, the Potency result in [2], in [3], in experiment [4], in experiment [5], in experiment [9] and in [7] was “inactive” throughout. For the same compound, the compound was classed as inactive in experiment [6], in experiment [10] and in [8].
Regarding `CCCCCCCCCCCCCCCBr`, the Potency entry in experiment [1], in experiment [3], in [4], in experiment [5] and in experiment [7] was “inactive” each time. In addition, the call in experiment [6], in experiment [10] and in experiment [8] was inactive.
In the case of `CC1=CCC(C(C)C)C=C1` (centres undefined), the Potency result in [1], in experiment [3], in experiment [4] and in experiment [7] was “inactive” each time. The call in [6], in experiment [10] and in experiment [8] was inactive.
In the case of `CCCCCc1ccc(N)cc1`, the Potency result in [1], in experiment [3], in experiment [4], in experiment [5] and in experiment [7] was “inactive” throughout. The compound was classed as inactive in experiment [6], in experiment [10] and in experiment [8].
